Inconclusive results are not listed. The source made the active and inactive calls. The call rests on the fitted dose curve; in most records, active means well fitted curve in the direction sought with a large enough effect; inconclusive means small, poorly fitted or top-dose-only effect, or another doubt; inactive means no such curve, though single readings can be large; an effect the other way counts as inactive or inconclusive.
Key:
[1] = qHTS for ATAD5 Agonist screened against the NCATS CANVASS Library (AID 1347367);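 further: luciferase reporter driven by ATAD5 which rises upon DNA damage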
How it was run: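 HEK293T cells stably carrying an ATAD5-controlled luciferase reporter (2000 cells/well) attached for 5 hr, then received compounds in an 11-point series for 16hr at 37C. Luminescence was read after a 30 min room-temperature reagent step.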

[2] = G06 Cancer Cell Toxicity qHTS against the NCATS CANVASS Library (AID 1347368); further: nearly all actives have a fitted effect of over 60% in size
Excerpt: (§1) Natural products and their derivatives continue to be wellsprings of nascent therapeutic potential. However, many laboratories have limited resources for biological evaluation, leaving their previously isolated or synthesized compounds largely or completely untested. To address this issue, the Canvass library of natural products was assembled (https://tripod.nih.gov/canvass), in collaboration with academic and industry researchers, for quantitative high-throughput screening (qHTS) across a diverse set of cell-based and biochemical assays. […] The library was formatted into 1536-well plates and evaluated in 50 qHTS (in an 11-pnt concentration series) bioassays with broad scope of disease-relevant mechanisms. The resulting data set from 50 different assays was then systematically analyzed to identify overall trends and specific natural products with interesting biological activities. […] This assay uses ATP (luminescence) content to measure the cytotoxiciy of compounds on G06 dog glioma cancer cell line. […]
(§2) Cancer Cell Toxicity qHTS protocol: for cell lines G06, J3T, and SDT. […] Luminescence signal was acquired via the ViewLux plate reader (PerkinElmer) using a clear emission filter, 2 sec exposure, and 1x binning settings.

[3] = qHTS for ATAD5 Antagonist screened against the NCATS CANVASS Library (AID 1347370);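 further: HEK293T cells carrying an ATAD5 luciferase reporter co-treated with 10 µM 5-fluorouridine; nearly all actives have a fitted effect of over 65% in size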
Excerpt: as §1, with “Luminescence intensity is proportional” for “This assay uses ATP (luminescence) content”, “ATAD5 expression.” for “measure the cytotoxiciy of compounds on G06 dog glioma cancer cell line.”
ATAD5 Agonist assay protocol: 1. […] A first readout of fluorescence signal was acquired via the ViewLux (PerkinElmer) plate reader using filter sets for AFC (380-400nmEx/505Em) and 1 second exposure setting. […] 8.#A second readout of luminescence signal was acquired via the ViewLux plate reader using a clear emission filter, 10 second exposure setting.

[4] = J3T Cancer Cell Toxicity qHTS against the NCATS CANVASS Library (AID 1347371); settings: J3T dog glioma viability, ATP luminescence, 72 h; at 91.4 µM (top of the series)
Excerpt: as §1, with “J3T” for “G06”
as §2

[5] = target: Nuclear receptor subfamily 1 group I member 3 (Homo sapiens) (UniProt Q14994); experiment: qHTS for Constitutive Androstane Receptor (CAR) Antagonist screened against the NCATS CANVASS Library (AID 1347372);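 further: cells stimulated with 50 nM CITCO agonist so inhibition reflects antagonism; luciferase from CYP2B6 promoter reporter driven by hCAR in HepG2 cells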
How it was run: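 Luminescence readout (ONE-Glo, 30 min RT) of CYP2B6-2.2kb reporter in HepG2-hCAR cells after 24hr, 37C treatment with compound against 50 nM CITCO; CellTiter-Fluor viability read beforehand.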

[6] = target: Nuclear receptor subfamily 1 group I member 3 (Homo sapiens) (UniProt Q14994); experiment: qHTS for Constitutive Androstane Receptor (CAR) Agonist screened against the NCATS CANVASS Library (AID 1347373);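 further: every well also contained 1.5 µM PK11195 alongside the test compound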
How it was run: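 Agonist mode with 1.5uM PK11195 present: compounds for 24hr on HepG2-hCAR-CYP2B6 cells. CellTiter-Fluor fluorescence (ex 405, em 540 nm) gives viability; ONE-Glo luminescence reports CAR activation.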

[7] = 10-beta competent E. coli microbial cell viability qHTS against the NCATS CANVASS Library (AID 1347376)
How it was run: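 Read-out: BacTiter-Glo ATP luminescence, taken 20 min after reagent addition. Beforehand, 10-beta competent E. coli at 0.2 OD had been incubated overnight at 37C with compounds at 11 concentrations.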

[8] = DH5-alpha competent E. coli microbial cell viability qHTS against the NCATS CANVASS Library (AID 1347377)
How it was run: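 Bacterial viability as ATP-dependent luminescence (BacTiter-Glo), read after overnight 37 °C exposure of DH5-alpha competent E. coli to compounds in 11-point titration.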

[9] = qHTS for H2AX Agonists against the NCATS CANVASS Library (AID 1347378);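 further: phospho-H2AX S139 level in CHO-K1 lysates by TR-FRET emission ratio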
Excerpt: Natural products and their derivatives continue to be wellsprings of nascent therapeutic potential. However, many laboratories have limited resources for biological evaluation, leaving their previously isolated or synthesized compounds largely or completely untested. To address this issue, the Canvass library of natural products was assembled (https://tripod.nih.gov/canvass), in collaboration with academic and industry researchers, for quantitative high-throughput screening (qHTS) across a diverse set of cell-based and biochemical assays. The pure (>85% purity by liquid chromatography/mass spectrometry [LC/MS]) Canvass library of 346 natural products were submitted by 45 academic laboratories and companies around the world. We collected pure natural products to circumvent deconvolution and structure elucidation due to time and resource limitations. The library was formatted into 1536-well plates and evaluated in 50 qHTS (in an 11-pnt concentration series) bioassays with broad scope of disease-relevant mechanisms. The resulting data set from 50 different assays was then systematically analyzed to identify overall trends and specific natural products with interesting biological activities. […] It is based on time resolved fluorescence resonance energy transfer (TR-FRET). […] The results were expressed as the ratio of 665/615 nm emissions. […]

[10] = qHTS for Inflammasome Signaling Inhibitors: IL-1-beta AlphaLISA screen against the NCATS CANVASS Library (AID 1347379); settings: THP-1 LPS/ATP, IL-1B AlphaLISA secretion, 16 h; at 114 µM (top of the series);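 further: human THP-1 cells primed with LPS then triggered with ATP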
How it was run: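 Secreted IL-1B from human THP-1 cells quantified by AlphaLISA 16 hr after compound addition (final up to 57.5 uM). A 1 hr compound pretreatment preceded inflammasome activation with 250 ng/mL LPS plus 1.25 mM ATP (final).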

Measured: outcome

Nuclear receptor subfamily 1 group I member 3 (Homo sapiens), sequence (Q14994 whole entry, looked up): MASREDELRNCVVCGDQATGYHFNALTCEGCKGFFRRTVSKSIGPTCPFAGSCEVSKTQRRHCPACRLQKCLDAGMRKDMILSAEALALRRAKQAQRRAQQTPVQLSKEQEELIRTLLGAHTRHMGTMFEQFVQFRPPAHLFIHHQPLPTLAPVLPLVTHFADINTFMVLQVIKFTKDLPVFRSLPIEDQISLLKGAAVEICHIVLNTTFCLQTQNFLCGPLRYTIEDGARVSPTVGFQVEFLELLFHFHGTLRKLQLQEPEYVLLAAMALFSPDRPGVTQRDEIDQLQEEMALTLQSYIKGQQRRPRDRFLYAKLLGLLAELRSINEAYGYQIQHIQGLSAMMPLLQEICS

NCCc1ccc(O)cc1
inactive: [1] | [2] | [3] | [4] | [5] | [6] | [7] | [8] | [9] | [10]

Source: PubChem BioAssay (NCATS)
